Reference: the supplement of paper PMC11732987, “Enantioselective OTUD7B fragment discovery through chemoproteomics screening and high-throughput optimisation” (Communications Chemistry, 2025)

Experiments:
Assay in all cases: log2 ratio of Biotin-Ahx-Ub-VS probe labelling (fragment/DMSO); higher = less target engagement (more negative = stronger competition), active = hit call of the paper (q ≤ 0.05, log2 ratio ≤ -1)
Settings in all cases: compound concentration: 200 uM; treatment time: 3 h
OTUD6B = target: T1, OTUD6B (UniProt Q8N6M0)
T1 sequence (whole entry): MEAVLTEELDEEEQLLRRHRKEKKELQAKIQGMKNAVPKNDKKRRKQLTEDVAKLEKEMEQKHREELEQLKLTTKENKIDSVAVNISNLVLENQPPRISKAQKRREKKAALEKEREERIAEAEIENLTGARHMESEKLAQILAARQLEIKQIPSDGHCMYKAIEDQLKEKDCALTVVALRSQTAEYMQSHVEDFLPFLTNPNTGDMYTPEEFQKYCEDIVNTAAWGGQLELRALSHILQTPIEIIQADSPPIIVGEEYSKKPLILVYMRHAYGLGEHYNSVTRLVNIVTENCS
Summary of the method: (§1)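 Each value is an average log2 ratio of fragment to vehicle, tested by unpaired t-test. The underlying Spectronaut label-free quantities were global-median-normalised, and only proteins with ≥2 unique peptides were included. Triplicate HEK293T lysate samples (495 µg) were exposed to fragment at 200 µM or vehicle for 3 h, then to Biotin-Ahx-Ub-VS at 0.5 µM final for 1 h, before NeutrAvidin enrichment of labelled DUBs, LysC and trypsin digestion, and diaPASEF LC-MS/MS.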

OTUD7B = target: T2, OTUD7B (UniProt Q6GQQ9)
T2 sequence (whole entry): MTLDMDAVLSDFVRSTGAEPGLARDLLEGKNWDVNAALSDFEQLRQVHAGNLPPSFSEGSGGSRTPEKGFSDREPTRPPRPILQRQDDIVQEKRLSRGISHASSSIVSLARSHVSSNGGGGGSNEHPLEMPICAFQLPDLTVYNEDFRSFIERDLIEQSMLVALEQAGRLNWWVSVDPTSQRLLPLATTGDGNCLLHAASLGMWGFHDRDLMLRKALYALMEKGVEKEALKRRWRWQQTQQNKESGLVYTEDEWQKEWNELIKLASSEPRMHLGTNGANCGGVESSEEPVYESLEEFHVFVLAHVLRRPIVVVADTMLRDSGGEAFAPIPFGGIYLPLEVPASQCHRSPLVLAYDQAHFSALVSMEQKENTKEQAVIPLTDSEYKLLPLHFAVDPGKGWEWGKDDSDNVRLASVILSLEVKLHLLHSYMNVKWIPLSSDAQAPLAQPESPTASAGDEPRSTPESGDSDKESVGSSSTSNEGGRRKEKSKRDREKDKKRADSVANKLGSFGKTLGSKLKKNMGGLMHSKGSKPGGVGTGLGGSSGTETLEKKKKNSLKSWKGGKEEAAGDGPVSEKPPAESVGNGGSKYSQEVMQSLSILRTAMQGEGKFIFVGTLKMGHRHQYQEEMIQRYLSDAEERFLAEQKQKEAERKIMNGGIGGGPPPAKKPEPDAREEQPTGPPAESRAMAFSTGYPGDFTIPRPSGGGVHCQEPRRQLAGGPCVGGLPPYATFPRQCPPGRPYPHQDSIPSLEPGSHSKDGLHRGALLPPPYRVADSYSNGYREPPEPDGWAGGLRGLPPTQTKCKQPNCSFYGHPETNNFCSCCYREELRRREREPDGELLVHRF
Summary of the method: as §1

PRPF8 = PRPF8 (UniProt Q6P2Q9)
Summary of the method: as §1

PSMD7 = target: T3, PSMD7 (UniProt P51665)
T3 sequence (whole entry): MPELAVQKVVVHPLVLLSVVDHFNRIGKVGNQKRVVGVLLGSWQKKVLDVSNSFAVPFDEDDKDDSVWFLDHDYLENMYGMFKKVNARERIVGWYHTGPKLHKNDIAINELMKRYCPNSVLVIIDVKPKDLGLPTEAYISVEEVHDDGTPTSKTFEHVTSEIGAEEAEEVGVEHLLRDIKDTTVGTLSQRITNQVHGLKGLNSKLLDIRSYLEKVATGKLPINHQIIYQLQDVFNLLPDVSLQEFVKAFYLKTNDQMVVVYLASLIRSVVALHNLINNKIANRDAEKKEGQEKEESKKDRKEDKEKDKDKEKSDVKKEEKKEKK
Summary of the method: as §1

UCHL1 = UCHL1 (UniProt P09936)
Chain of UCHL1 (P09936 whole entry, looked up): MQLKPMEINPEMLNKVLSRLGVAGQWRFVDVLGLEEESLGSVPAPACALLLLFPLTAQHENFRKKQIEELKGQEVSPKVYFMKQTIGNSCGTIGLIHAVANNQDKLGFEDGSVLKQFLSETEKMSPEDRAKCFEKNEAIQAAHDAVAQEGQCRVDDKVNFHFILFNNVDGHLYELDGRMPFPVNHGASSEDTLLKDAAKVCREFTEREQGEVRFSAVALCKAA
Summary of the method: as §1

UCHL3 = target: T4, UCHL3 (UniProt P15374)
T4 sequence (whole entry): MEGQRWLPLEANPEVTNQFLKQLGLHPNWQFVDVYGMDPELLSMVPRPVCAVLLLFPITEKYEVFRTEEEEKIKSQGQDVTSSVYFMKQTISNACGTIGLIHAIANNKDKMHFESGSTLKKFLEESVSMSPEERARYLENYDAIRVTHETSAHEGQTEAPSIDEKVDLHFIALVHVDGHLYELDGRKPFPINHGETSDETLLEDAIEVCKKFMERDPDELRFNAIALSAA
Summary of the method: as §1

UCHL5 = target: T5, UCHL5 (UniProt Q9Y5K5)
T5 sequence (whole entry): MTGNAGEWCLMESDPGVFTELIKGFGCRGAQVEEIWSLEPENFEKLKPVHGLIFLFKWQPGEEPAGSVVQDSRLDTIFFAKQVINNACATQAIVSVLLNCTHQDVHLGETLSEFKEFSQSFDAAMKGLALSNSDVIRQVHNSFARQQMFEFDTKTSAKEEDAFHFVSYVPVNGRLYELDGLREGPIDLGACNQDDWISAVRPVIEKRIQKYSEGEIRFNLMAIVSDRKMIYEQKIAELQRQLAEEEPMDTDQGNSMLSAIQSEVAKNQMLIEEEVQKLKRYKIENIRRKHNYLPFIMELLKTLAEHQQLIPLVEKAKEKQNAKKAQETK
Summary of the method: as §1

USP10 = USP10 (UniProt Q14694)
Chain of USP10 (Q14694 whole entry): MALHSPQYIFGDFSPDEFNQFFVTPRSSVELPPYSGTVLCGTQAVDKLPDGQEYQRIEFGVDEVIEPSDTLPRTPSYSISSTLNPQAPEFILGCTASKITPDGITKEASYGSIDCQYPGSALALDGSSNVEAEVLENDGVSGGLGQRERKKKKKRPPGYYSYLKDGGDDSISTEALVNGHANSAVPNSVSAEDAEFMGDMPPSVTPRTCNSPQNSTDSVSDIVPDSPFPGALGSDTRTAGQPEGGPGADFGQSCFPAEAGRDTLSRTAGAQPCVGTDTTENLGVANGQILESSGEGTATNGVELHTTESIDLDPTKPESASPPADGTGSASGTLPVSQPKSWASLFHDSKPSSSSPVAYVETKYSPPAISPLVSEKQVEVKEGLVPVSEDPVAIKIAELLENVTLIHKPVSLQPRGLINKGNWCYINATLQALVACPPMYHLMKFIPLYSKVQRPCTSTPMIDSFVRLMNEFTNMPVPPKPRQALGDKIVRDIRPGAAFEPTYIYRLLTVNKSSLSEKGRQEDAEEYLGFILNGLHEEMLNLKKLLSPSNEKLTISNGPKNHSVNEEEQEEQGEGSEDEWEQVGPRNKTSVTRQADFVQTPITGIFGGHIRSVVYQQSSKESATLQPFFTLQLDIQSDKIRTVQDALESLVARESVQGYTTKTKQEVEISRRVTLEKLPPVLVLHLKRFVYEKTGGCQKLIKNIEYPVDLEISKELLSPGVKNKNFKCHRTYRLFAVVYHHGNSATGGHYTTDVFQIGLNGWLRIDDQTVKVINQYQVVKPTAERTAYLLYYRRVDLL
Summary of the method: as §1

USP15 = target: T6, USP15 (UniProt Q9Y4E8)
T6 sequence (whole entry): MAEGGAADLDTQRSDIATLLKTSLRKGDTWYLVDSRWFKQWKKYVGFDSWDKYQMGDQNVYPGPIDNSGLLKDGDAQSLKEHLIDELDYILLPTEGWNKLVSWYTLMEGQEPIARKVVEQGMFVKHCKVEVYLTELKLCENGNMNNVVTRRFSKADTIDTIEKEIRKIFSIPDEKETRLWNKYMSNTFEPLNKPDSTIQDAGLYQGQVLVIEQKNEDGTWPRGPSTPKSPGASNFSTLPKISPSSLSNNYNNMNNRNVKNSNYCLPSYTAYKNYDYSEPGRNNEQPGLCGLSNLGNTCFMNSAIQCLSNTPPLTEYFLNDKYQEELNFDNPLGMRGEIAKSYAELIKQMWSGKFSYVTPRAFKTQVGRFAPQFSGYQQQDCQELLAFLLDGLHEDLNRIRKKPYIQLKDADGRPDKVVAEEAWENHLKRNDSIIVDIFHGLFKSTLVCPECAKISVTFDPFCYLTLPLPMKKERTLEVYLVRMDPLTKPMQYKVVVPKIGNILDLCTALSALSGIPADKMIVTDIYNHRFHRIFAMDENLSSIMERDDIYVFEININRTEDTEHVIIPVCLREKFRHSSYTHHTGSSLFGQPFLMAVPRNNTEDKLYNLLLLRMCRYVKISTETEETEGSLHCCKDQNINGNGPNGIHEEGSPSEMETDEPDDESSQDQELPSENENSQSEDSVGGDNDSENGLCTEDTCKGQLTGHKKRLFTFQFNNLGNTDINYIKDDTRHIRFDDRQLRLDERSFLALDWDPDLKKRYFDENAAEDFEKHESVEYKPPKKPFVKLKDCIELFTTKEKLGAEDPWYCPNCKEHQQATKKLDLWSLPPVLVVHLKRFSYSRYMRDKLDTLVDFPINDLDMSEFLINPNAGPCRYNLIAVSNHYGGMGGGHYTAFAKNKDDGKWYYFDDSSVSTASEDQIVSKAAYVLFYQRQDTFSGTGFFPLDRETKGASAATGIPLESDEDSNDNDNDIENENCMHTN
Summary of the method: as §1

USP16 = USP16 (UniProt Q9Y5T5)
Chain of USP16 (Q9Y5T5 whole entry, looked up): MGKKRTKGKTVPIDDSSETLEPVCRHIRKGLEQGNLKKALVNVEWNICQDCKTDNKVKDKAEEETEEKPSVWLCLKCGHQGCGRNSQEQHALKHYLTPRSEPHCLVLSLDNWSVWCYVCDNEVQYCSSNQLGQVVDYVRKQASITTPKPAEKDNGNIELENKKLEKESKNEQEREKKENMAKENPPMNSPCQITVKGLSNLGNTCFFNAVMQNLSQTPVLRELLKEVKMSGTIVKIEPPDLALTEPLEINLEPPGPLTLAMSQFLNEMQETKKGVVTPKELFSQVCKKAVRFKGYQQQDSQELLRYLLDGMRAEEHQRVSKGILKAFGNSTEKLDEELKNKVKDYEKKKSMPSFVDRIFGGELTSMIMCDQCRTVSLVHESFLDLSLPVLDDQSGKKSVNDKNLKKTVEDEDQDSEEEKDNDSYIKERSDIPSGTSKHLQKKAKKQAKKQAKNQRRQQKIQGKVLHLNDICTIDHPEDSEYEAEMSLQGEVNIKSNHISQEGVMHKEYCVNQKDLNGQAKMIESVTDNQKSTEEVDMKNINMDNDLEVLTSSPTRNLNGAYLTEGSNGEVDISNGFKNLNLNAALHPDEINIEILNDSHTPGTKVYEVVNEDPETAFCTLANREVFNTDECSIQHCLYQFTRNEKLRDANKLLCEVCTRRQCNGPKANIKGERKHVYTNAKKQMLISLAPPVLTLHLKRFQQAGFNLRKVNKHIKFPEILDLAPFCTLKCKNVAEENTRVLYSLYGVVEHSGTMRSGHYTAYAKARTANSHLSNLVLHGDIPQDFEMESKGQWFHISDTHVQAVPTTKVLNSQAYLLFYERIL
Summary of the method: as §1

Measured: log2 ratio of Biotin-Ahx-Ub-VS probe labelling

O=C(CCl)NCCc1cccc2ccccc12
inactive: OTUD6B 0.0475 | OTUD7B -0.286 | PRPF8 0.117 | PSMD7 0.0665 | UCHL1 -0.978 | UCHL3 0.331 | UCHL5 -0.029 | USP10 -0.0479 | USP15 0.076 | USP16 -0.496
